From PubChem BioAssay
GLD-1 TGE inh: GLD-1/TGE RNA complex disruptors, primary screen, biochemical, fluorescence polarization. Female germline-specific tumor suppressor gld-1 (Caenorhabditis elegans), Q17339. purified GLD-1 + fluorescein TGE RNA. inhibition, % at 5.96 µM. 0.44% of 320,000 active. AID 2280, 2010;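 active = percent inhibition above a per-plate cutoff, the plate mean of test compounds plus 3 SD, cut at about 30% in these data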
BCLXL inh: inhibitors of human Bcl-xL, primary screen, biochemical, fluorescence polarization, HTS; inhibition, % at 10.9 µM; 0.7% of 320,000 active; GST-Bcl-xL / FITC-Bim BH3 peptide fluorescence polarization;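 active = inhibition above the mean of all tested compounds plus 3 SD, cutoff set per campaign, cut at about 30% in these data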;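 also: inhibitors lower millipolarization by displacing the labeled peptide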
MCL1 BIM primary: inhibitors of MCL1 binding to BIM-BH3, primary screen, biochemical, fluorescence polarization | 0.68% of 320,000 active | inhibition, % at 10.9 µM | GST-MCL1 / FITC-Bim-BH3 fluorescence polarization;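 active = inhibition above the mean inhibition of all tested compounds plus 3 SD, set per campaign, cut at about 40% in these data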;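 also: higher means more loss of mP so more displacement of Bim peptide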
eLon inh: inhibitors of E. coli Lon protease, primary screen, biochemical, fluorescence polarization; P0A9M0; purified E. coli Lon protease; inhibition, % at 7.94 µM; 0.42% of 360,000 active; in the data active = inhibition above about 13%, passing the limit was not always enough
EBV gp42 block: Epstein-Barr virus gp42 inhibitors, primary screen, biochemical, uHTS, fluorescence polarization; 0.42% of 220,000 active; inhibition, % (tested at 21.74 µM); Fluorescence polarization binding assay, mP read-out; in the data active = inhibition above about 50%
MEX-5 binding: MEX-5 zinc finger RNA-binding disruptors – biochemical, C. elegans, fluorescence polarization, MLPCN library, primary screen; Zinc finger protein mex-5 (Caenorhabditis elegans), Q9XUB2; MEX-5/FITC-TCR2 RNA binding; hits give low values; activity score (negative = inhibition of binding), % at 10 µM; 0.38% of 300,000 active; AID 1832, 2009;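 active = inhibition past about -25% in most replicates, and total fluorescence under double the plate's negative control median, limit read from the data; inconclusive = replicates evenly split on the limit, or fluorescence at least double controls; inactive = too little inhibition in most replicates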
Target sequence (Q9XUB2 whole entry, looked up): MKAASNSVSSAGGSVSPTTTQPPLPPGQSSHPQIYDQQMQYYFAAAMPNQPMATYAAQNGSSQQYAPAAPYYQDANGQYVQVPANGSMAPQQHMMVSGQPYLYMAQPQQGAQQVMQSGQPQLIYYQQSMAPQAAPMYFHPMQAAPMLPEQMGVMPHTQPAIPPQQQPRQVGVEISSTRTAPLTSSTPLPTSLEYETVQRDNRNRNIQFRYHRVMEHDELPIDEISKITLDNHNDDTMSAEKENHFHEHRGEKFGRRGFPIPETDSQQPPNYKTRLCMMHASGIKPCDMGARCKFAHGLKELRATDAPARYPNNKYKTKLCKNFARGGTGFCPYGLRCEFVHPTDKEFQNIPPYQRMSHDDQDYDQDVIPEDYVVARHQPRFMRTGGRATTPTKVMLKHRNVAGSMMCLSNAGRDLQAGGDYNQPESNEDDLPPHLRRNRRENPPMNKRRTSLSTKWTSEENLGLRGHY
Numbers stand for hits; n = inactive; u = inconclusive; x = no result given; + = active, no number. Sampled rows, rich in hits. Any-hit rate of the full collection: about 1.4%.

SMILES | GLD-1 TGE inh | BCLXL inh | MCL1 BIM primary | eLon inh | EBV gp42 block | MEX-5 binding
COC(=O)CCC(=O)OC1(C)C(=O)C=C2C=C(C3CC3)N(Cc3ccc(OC)cc3)C=C2C1=O (stereo not given) | n | 37 | n | n | n | n
CC(=O)/C(N=Nc1nc2c([nH]1)c(=O)n(C)c(=O)n2C)=C(\C)O | n | n | n | n | n | -36
Cc1nn(C)c(C)c1NS(=O)(=O)c1c(C)n[nH]c1C | n | x | x | n | x | x
COc1ccccc1/C=N/NC(=O)CC(=O)NCCc1ccccc1 | n | n | n | n | x | n
COc1ccc(-c2cc(C(=O)NCC3CCCO3)on2)cc1OC (stereo not given) | n | 34 | n | n | x | n
CCN1/C(=C/c2ccc3cccc(C)c3[n+]2CC)Sc2ccccc21 | 47.1 | n | n | n | n | u
CC(C)OCC(O)CN1CCN(CCN2C(=O)c3cccc4cccc(c34)C2=O)CC1 (stereo not given) | n | n | n | n | x | -59
O=c1[nH]c(CSc2ncccn2)nc2c1cnn2-c1ccccc1 | n | n | n | n | n | -26.4
Cc1cc(C)c(CN2CCC(n3nccc3NC(=O)C3CCOC3)CC2)cc1C (stereo not given) | n | n | n | n | x | n
Cc1ccc(NCc2nc3ccccc3n2C)cc1 | n | n | n | n | n | n
Oc1c(C=Nc2ccccc2)sc(=S)n1Cc1ccccc1 | n | n | n | n | n | -43.5
CCCCOc1ccc(C(=O)N(C)CC(=O)Nc2ccc(C)cc2)cc1 | n | n | n | n | x | n
Oc1ccc(N2CCN(c3nc(-c4cccs4)nc4ccccc34)CC2)cc1 | n | 31.9 | 44.1 | n | n | n
COc1ccc(/C=C2/N=C(c3cccs3)OC2=O)cc1OC(C)C | n | n | n | n | 107.4 | -53.2
O=S1(=O)CCN(CCCCc2ccccc2)CC1 | x | x | x | n | x | x
CCC1COCCS(=O)(=O)N1Cc1cccc(Cl)c1 (stereo not given) | n | n | n | n | x | n
Cc1nnc(NC(=O)CSc2cn(CCNC(=O)c3ccccc3)c3ccccc23)s1 | n | n | n | n | 54.5 | n
O=S(=O)(Nc1cc(Sc2ncn[nH]2)c(O)c2ccccc12)c1ccccc1 | x | x | x | n | n | x
CNC(=O)/C(C#N)=C/c1c(N(Cc2ccccc2)Cc2ccccc2)nc2c(C)cccn2c1=O | n | 154 | n | n | n | n
COc1ccc(CCC(=O)Nc2ccc(S(=O)(=O)N3CCOCC3)cc2)cc1OC | x | x | x | n | x | x
CCc1ccc2nc3sc(C(=O)N4CCc5ccccc54)c(N)c3cc2c1 | n | n | n | x | 158.8 | n
CC1=NN(CCc2ccccn2)C(=O)CC1 | n | n | n | n | x | n
O=C(NNC(=O)c1cc(-c2ccco2)nc2ccccc12)c1ccccc1 | n | 35.2 | n | n | n | n
COc1ccc(NC(=O)CN2C(=O)/C(=C3\SC(=S)N(C4CCS(=O)(=O)C4)C3=O)c3ccccc32)cc1 (stereo not given) | n | n | n | n | 61.4 | n
O=C(c1cccnc1)N1CCN(c2ccc3ccccc3n2)CC1 | n | n | n | n | n | n
SMILES | GLD-1 TGE inh | BCLXL inh | MCL1 BIM primary | eLon inh | EBV gp42 block | MEX-5 binding
CCn1c(C)c(C2=CCN(S(=O)(=O)c3ccccc3)CC2)c2ccccc21 | 32.2 | n | n | n | n | n
CC1Oc2cc3oc4c(O)c(O)ccc4c(=O)c3c(O)c2C1(C)C (stereo not given) | 31 | n | n | n | x | n
CCOc1cc(CNS(=O)(=O)c2ccc3c(c2)CC(=O)N3C)cc(OCC)c1OCC | n | n | n | n | x | n
COc1cc(C2C=C(c3cccs3)Nc3ncnn32)cc(OC)c1OC (stereo not given) | x | x | x | + | 105 | x
CCOc1ccc(NC(=O)CN(C)C(=O)c2c(-c3ccccc3Cl)noc2C)cc1OCC | n | n | n | n | x | n
NS(=O)(=O)c1ccc(CCNC(=O)CSc2nc3ccccc3c(=O)n2CC2CCCO2)cc1 (stereo not given) | n | n | n | n | x | n
COc1cc(C)c(CNc2ccc(OC)c(OC)c2)cc1C | n | 36 | n | x | n | n
COc1cc(/C=C2\SC(=O)N(c3cccc(Cl)c3)C2=O)cc([N+](=O)[O-])c1O | x | x | x | n | 87 | x
O=C1/C(=C/c2ccc(Br)cc2)Oc2cc(O)ccc21 | 76 | n | n | n | x | -40
COC(=O)CN1C(=O)N(c2ccccc2)C(N(O)C(=O)Nc2ccccc2)C1(C)C (stereo not given) | n | n | n | n | 138.7 | n
CCCc1nc2cc(C)c(Br)c(C)n2c1Cc1ccsc1 | x | x | x | n | x | x
O=C(Nc1nc2ccccc2s1)c1cc(-c2ccco2)nc2ccccc12 | n | n | n | n | n | n
COc1ccc(NC(=O)N(C)C[C@H]2OCCCC[C@@H](C)Oc3ccc(NC(=O)c4ccccc4)cc3C(=O)N([C@H](C)CO)C[C@@H]2C)cc1 | x | x | x | n | x | x
COc1ccccc1Cc1c(-c2ccccc2)nc2c(C)cc(Br)cn12 | x | x | x | n | x | x
COc1cccc(CNC(=O)c2ccc(C3SCCS3)cc2)c1 | n | n | n | n | x | n
CC1=NN(c2ccc(C)cc2)C(=O)/C1=C/c1ccc(-c2cc([N+](=O)[O-])ccc2O)o1 | x | x | x | n | x | n
COc1cccc(OC)c1OCC(O)CN1CCN(c2ccc(F)cc2)CC1 (stereo not given) | n | n | n | n | x | n
CCOC(=O)C1CCN(S(=O)(=O)c2ccc3oc(=O)ccc3c2)CC1 | n | n | n | n | x | n
COC(=O)c1ccc(N)cc1O | n | n | n | n | n | n
O=C1NN(c2cccc(Br)c2)C(=O)/C1=C/c1ccc(-c2cc([N+](=O)[O-])ccc2O)o1 | n | n | n | n | 101 | n
CC(C)c1cc(=O)oc2c3c4c(cc12)CCCN4CCC3 | 44.2 | n | n | n | 51.2 | n
CSc1ccc(NC(=O)C2(C)CCN2C(=O)c2cc(C)n(C)n2)cc1 (stereo not given) | x | x | x | n | x | x
COc1ccc(-c2cc(-c3ccco3)[nH]c(=O)c2C#N)cc1OC | n | 46 | 46 | n | n | n
CN(C)S(=O)(=O)c1ccc(C(=O)OCC2COC(C)(C)O2)cc1 (stereo not given) | n | n | n | n | x | n
COc1ccccc1CCNC(=O)c1cccc(S(=O)(=O)NCc2ccccc2)c1 | n | n | n | n | x | n
O=C1CS/C(=N/N=C/c2cccs2)N1 | n | n | n | n | n | -32.3
Nc1ccc(Oc2ccccc2F)nc1 | 31.9 | n | n | n | n | n
CCOc1ccc2[nH]c3ncccc3c(=O)c2c1 | n | 41.8 | 51.7 | n | x | n
CC(C)C[C@H]1COCCS(=O)(=O)N1Cc1ccc(Cl)c(Cl)c1 | n | 66.7 | n | n | x | n
